Experimental findings from PubChem BioAssay are described below.

Assay [1] concerns Human papillomavirus type 1a protein E7 (residues 44-93). Put plainly: HPV1a E7 fragment binders on microarrays, primary screen, biochemical, small-molecule microarray, residues 44-93, 635 nm fluorescence (AID 1108).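 Note: E7 fragment applied at 1 µg/mL in TBST for 1 h at 4 C; score combines spot fluorescence with its signal to noise ratio.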 Conditions: small-molecule microarray binding, fluorescence 635 nm; higher = more signal.
Assay [2] in a line: modulators of HCV replicon luciferase signal, primary screen, HCV replication inhibitor project, Huh7 cells, luciferase reporter (AID 1109).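 Note: huh7 hepatoma cells harbouring a luciferase neomycin HCV replicon reporter; luciferase luminescence as measure of HCV replicon replication; test concentration not given here.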 Conditions: 48 h, higher = more signal.
The target in assay [3] is Left-right determination factor 2 (Homo sapiens) (UniProt O00292). Put plainly: LEFTY2 binders on small-molecule microarrays, primary screen, biochemical, small-molecule microarray, 635 nm fluorescence scan (AID 1110). Particulars: LEFTY2 binding, higher = more signal.
Chain of Left-right determination factor 2 (Homo sapiens) (O00292 whole entry, looked up): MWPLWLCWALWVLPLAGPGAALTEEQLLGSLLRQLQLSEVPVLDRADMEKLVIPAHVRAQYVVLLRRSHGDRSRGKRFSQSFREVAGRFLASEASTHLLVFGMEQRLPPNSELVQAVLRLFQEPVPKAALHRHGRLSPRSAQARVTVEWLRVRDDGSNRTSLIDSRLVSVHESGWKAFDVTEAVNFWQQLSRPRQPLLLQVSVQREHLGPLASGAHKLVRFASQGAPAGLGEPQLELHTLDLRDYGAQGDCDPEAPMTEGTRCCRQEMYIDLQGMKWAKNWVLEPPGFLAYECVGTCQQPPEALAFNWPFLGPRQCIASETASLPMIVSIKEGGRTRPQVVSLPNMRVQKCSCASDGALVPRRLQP
Assay [4] concerns the target Calmodulin-1 (Homo sapiens) (UniProt P0DP23). Kind of assay: CALM1 binders on microarrays, EGTA buffer, profiling panel, biochemical, small-molecule microarray, Cy5-labelled CALM1 (AID 1111).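 Note: labelled calmodulin applied in Tris saline Tween buffer holding calcium plus EGTA and DTT.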 Particulars: Cy5-CALM1 binding fluorescence, higher = more signal.
For assay [5] the target is unchanged. Kind of assay: calcium-bound CALM1 binders on microarrays, profiling panel, artefact control for SMM control-protein annotation, biochemical, small-molecule microarray, Cy5-labelled CALM1, plus calcium (AID 1112).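 Note: score merges spot fluorescence with signal to noise from triplicate slides.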 Conditions: Cy5-CALM1 binding fluorescence, higher = more signal.
Assay [6] in a line: small-molecule microarray binders of probe aWnt5a, primary screen, biochemical, biotinylated probe, 635/667 nm fluorescence (AID 1113).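 Note: score merges 667 nm fluorescence intensity with signal-to-noise per printed feature.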 Conditions: higher = more signal.
Assay [7] is described as follows: small-molecule microarray binders of probe aShh, primary screen, biochemical, biotinylated probe, 635/667 nm fluorescence (AID 1114).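 Note: probe is biotin-labelled aShh protein from a stem cell growth factor screen; measures binding of labelled protein to compounds printed on the slide; score merges feature fluorescence at 667 nm with signal-to-noise.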 Particulars: higher = more signal.
Assay [8] is described as follows: small-molecule microarray binders of probe aNog, primary screen, biochemical, biotinylated probe, 635/667 nm fluorescence (AID 1115).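 Note: probe is biotinylated aNog protein used at 0.15 µg/mL for 1 h at 4 C; z-score combines 667 nm fluorescence of each spot with its signal to noise.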 Particulars: higher = more signal.
Assay [9] addresses Torsin-1A-interacting protein 1 (Homo sapiens) (UniProt Q5JTV8). Put plainly: LAP1 binders from COS7 cell lysate, primary screen, small-molecule microarray, 635/667 nm fluorescence (AID 1116). Particulars: COS7-hLAP1 lysate binding, 635 nm fluorescence, higher = more signal.
Assay [10] addresses Alpha-bungarotoxin (Bungarus multicinctus) (UniProt P60615). Put plainly: alpha-bungarotoxin binders on microarray, profiling panel, artefact control for SMM control protein annotation, biochemical, small-molecule microarray, Alexa647 label, 635/667 nm fluorescence (AID 1117). Conditions: alpha-BTX-A647 binding fluorescence, higher = more signal.
The next assay addresses Albumin (Bos taurus) (UniProt P02769). Kind of assay: bovine serum albumin binders on microarray, profiling panel, artefact control for SMM control protein annotation, biochemical, small-molecule microarray, Alexa647 label, 635/667 nm fluorescence (AID 1118).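 Note: score merges 667 nm emission intensity and signal-to-noise per printed compound spot.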 Conditions: BSA-A647 binding, fluorescence 635 nm, higher = more signal.
Assay [11] is described as follows: small-molecule microarray binders of probe aXIP, primary screen, biochemical, NeuroSMM set, 635/667 nm fluorescence (AID 1119).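 Note: probe is the protein aXip251-270 applied at 1 µg/mL to compound-printed slides; binding of probe to printed compounds measured as 667 nm fluorescence plus signal to noise.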 Particulars: higher = more signal, called active from +8 up or from −8 down.
Assay [12] in a line: small-molecule binders of probe aNOTCH3, primary screen, biochemical, small-molecule microarray, 635/667 nm fluorescence (AID 1120).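 Note: probe is a biotin-tagged antibody raised against NOTCH3 rather than NOTCH3 protein; score merges spot fluorescence near 667 nm with spot signal to noise.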 Conditions: higher = more signal.
Assay [13] is described as follows: small-molecule binders of probe aNOTCH2, primary screen, biochemical, small-molecule microarray, 635/667 nm fluorescence (AID 1121).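 Note: score merges feature fluorescence read at 667 nm with its signal to noise.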 Conditions: higher = more signal.
Assay [14] deals with Carbonic anhydrase 2 (Homo sapiens) (UniProt P00918). Kind of assay: CAII small-molecule binders, profiling panel, biochemical, small-molecule microarray, Alexa647-labelled CAII (AID 1122). Conditions: CAII-A647 binding fluorescence, higher = more signal.
The nature of assay [15]: COS7 lysate on small-molecule microarray, probe aHis, 635 nm (AID 1123).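 Note: z-score combines 667nm fluorescence intensity with signal-to-noise per printed compound spot.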 Particulars: COS7 cell lysate, fluorescence, higher = more signal.
Assay [16] can be described thus: compound binding in COS7 lysate, probe aLAP1, primary screen, cell lysate, small-molecule microarray (AID 1124).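 Note: lysate comes from COS7 cells expressing LAP1 and is applied at 0.3 µg/mL; score merges spot fluorescence near 667 nm with signal-to-noise over triplicate slides.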 Conditions: probe aLAP1, fluorescence, higher = more signal.
The next assay concerns Sam68 (KHDRBS1). Kind of assay: Sam68 small-molecule binders, primary screen, biochemical, small-molecule microarray, 635 nm fluorescence (AID 1125).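 Note: score merges 667 nm channel intensity with signal to noise over triplicate slides.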 Conditions: small-molecule microarray binding, higher = more signal.
Assay [17] relates to Chordin-like protein 2 (CHRDL2). Put plainly: CHRDL2 small-molecule binders, primary screen, biochemical, small-molecule microarray, 635 nm fluorescence (AID 1126).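 Note: printed compound slides probed with Chrdl2 protein at 4 µg/mL for 1 h at 4 C; score merges 667 nm emission intensity with signal to noise over three replicate slides.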 Particulars: small-molecule microarray binding, fluorescence 635 nm; higher = more signal.
Assay [18] concerns the target Concanavalin-A (Canavalia ensiformis) (UniProt P02866). Kind of assay: ConA small-molecule binders, primary screen, artefact control for SMM control protein annotation, biochemical, small-molecule microarray, Alexa647 label, 635 nm (AID 1127).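 Note: z combines 667 nm emission intensity with signal-to-noise across three replicate slides.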 Particulars: ConA-A647 binding fluorescence, higher = more signal.

The source made the active and inactive calls.

Chain of Alpha-bungarotoxin (Bungarus multicinctus) (P60615 whole entry, looked up): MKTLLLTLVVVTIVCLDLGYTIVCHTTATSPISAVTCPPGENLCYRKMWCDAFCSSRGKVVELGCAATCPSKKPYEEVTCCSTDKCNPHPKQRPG
Chain of Concanavalin-A (Canavalia ensiformis) (P02866 whole entry, looked up): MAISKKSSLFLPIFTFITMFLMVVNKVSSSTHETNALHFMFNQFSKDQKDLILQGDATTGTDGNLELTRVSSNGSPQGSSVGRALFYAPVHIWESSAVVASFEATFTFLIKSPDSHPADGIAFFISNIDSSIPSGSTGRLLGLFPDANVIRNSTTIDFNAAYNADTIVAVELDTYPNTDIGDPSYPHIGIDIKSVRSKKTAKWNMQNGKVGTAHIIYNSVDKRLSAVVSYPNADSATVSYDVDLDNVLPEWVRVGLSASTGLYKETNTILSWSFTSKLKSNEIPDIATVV
Chain of Albumin (Bos taurus) (P02769 whole entry, looked up): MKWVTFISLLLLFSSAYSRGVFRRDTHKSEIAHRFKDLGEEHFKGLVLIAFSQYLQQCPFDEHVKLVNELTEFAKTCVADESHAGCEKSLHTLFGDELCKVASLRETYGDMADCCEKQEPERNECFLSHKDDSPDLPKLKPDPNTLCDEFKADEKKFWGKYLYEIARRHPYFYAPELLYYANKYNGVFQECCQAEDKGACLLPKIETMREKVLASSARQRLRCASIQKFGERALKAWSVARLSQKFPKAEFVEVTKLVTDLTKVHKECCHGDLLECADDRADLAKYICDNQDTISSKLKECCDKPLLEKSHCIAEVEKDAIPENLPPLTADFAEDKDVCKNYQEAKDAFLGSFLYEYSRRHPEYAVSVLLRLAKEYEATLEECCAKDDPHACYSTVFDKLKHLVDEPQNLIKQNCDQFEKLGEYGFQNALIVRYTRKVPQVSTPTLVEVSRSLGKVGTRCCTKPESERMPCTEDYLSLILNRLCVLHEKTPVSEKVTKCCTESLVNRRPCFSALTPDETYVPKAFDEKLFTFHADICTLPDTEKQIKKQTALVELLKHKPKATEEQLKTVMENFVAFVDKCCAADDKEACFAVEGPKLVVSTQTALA
Chain of Torsin-1A-interacting protein 1 (Homo sapiens) (Q5JTV8 whole entry, looked up): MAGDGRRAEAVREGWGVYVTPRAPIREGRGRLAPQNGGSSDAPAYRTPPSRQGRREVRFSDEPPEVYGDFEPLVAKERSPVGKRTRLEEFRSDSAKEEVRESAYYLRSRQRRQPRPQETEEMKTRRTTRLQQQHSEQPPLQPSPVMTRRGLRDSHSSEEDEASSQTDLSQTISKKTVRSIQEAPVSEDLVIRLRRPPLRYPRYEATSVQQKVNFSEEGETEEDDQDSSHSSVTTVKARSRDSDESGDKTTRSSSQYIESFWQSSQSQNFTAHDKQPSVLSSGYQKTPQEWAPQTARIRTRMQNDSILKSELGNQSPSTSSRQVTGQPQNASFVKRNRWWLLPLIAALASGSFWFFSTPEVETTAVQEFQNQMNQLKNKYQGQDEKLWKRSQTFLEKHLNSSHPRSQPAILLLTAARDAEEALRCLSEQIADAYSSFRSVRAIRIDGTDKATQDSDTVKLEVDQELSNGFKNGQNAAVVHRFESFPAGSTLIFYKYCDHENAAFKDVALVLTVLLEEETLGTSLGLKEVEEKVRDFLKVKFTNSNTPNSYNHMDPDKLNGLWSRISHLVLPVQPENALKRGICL

Consider `CCCCC=C[C@@H](NC(=O)c1ccccc1)c1ccccc1`, for which the composite z-score in assay [1] is 1.38; in [3] it was -0.174; in [4] it was 1.87; in assay [5], 1.28; in assay [6], -0.0229; in [7], -0.253. The composite z-score in [8] was -0.578; in [9] it was 0.206; in assay [10], 0.448; with Albumin (Bos taurus), 0.943; in assay [12], 0.354; in [13], -0.0785. Also, the composite z-score in assay [14] is 0.561; in assay [15] it was 2.62; in assay [16], 0.172; in the assay with Sam68 (KHDRBS1), 1.26; in assay [17], -0.621; in assay [18] it was 1.08. The compound further yielded a z-score in [2] of 1.02. The composite Z-score in assay [11] was -0.176 (inactive).

Take `CC(C)C[C@@H]1NC(=O)CNC(=O)[C@@]23C(=O)N[C@@H](Cc4ccccc4)C2[C@H](C)[C@@]2(C)O[C@H]2C3/C=C/C/C=C\CNC1=O` (stereo not given in full): the composite z-score in assay [1] was 1.39; in assay [3], 0.6; in assay [4], -0.263; in assay [5], -0.825; in assay [6] it was -0.147; in [7], -0.388. The composite z-score in assay [8] is -0.177; in [9], 0.625; in [10], 0.985; in the assay with Albumin (Bos taurus), -0.007; in assay [12] it was 0.0026; in assay [13], -0.102. For the same compound, the composite z-score was 0.461 in [14]; 0.718 in assay [15]; 0.461 in assay [16]; 1.29 in the assay on Sam68 (KHDRBS1); 0.764 in assay [17]; -0.404 in [18]. The z-score in assay [2] was -0.275. Moreover, in [11], the composite Z-score was 0.692 (inactive).

As for `C=CCNC(=O)[C@H]1[C@@H]2C(=O)O[C@@H](c3ccccc3)[C@@H](c3ccccc3)N2[C@@H](c2ccc(OCCO)cc2)[C@]12C(=O)Nc1ccc(C#CCNC(N)=O)cc12`, the composite z-score in assay [1] is 0.0863; in assay [3] it was 0.192; in [4], 1.41; in assay [5], 1.15; in [6], -0.0009; in [7], 0.163. Besides, the composite z-score in [8] was 0.85; in [9], 0.311; in assay [10], 2.07; with Albumin (Bos taurus), 0.601; in [12] it was 0.103; in assay [13] it was -0.0624. In addition, the composite z-score was 0.587 in assay [14]; 0.261 in [15]; -0.113 in [16]; 1.18 in the assay with Sam68 (KHDRBS1); -0.269 in assay [17]; 1.1 in assay [18]. Also, in [2], the z-score is -0.587. In [11], the composite Z-score was -0.262 (inactive).

On to `C=C(C(=O)CC[C@@H](OC(=O)c1ccccc1-c1ccccc1C(=O)O)c1ccccc1OCCO)C(C)C`, for which the composite z-score in assay [1] is 1.38; in [3], 0.355; in assay [4], 0.0583; in assay [5], -0.7; in assay [6], -0.0405; in [7], 0.232. The composite z-score in assay [8] was -0.409; in [9], 0.202; in assay [10], 1.05; with Albumin (Bos taurus) it was 0.287; in [12], -0.0111; in [13] it was -0.108. Besides, the composite z-score in assay [14] was determined as 0.734; in assay [15] it was 0.418; in assay [16], 0.175; in the assay on Sam68 (KHDRBS1), 1.21; in assay [17], 0.935; in [18], 0.866. For the same compound, the z-score in assay [2] is -2.63. The composite Z-score in assay [11] is -0.28 (inactive).

Turning to `CCCC=C(CCC)[C@@H](NC(=O)CCc1ccccc1)c1ccc(C(F)(F)F)cc1`, the composite z-score is 1.36 in assay [1]; -0.203 in [3]; 1.58 in [4]; 1.03 in [5]; 0.451 in assay [6]; 0.93 in assay [7]. Besides, the composite z-score in assay [8] was 0.555; in [9], 1.11; in assay [10], 1.23; with Albumin (Bos taurus), 0.964; in [12], 0.265; in assay [13], -0.0095. In addition, the composite z-score was 0.58 in assay [14]; 2.82 in [15]; 0.0364 in assay [16]; 1.27 in the assay with Sam68 (KHDRBS1); -0.153 in assay [17]; 1.1 in assay [18]. This compound also returned a z-score in [2] of -1.51. In assay [11], the composite Z-score is -0.1 (inactive).
